Records with an inconclusive call do not appear. Calls of active or inactive are those of the source. Unless noted, calls follow the shape of the dose curve; as a rule, active = well fitted curve in the direction sought with a large enough effect in the repeat runs; inconclusive = weak or mixed curves; inactive = no such curve, though single readings can be large; an effect the other way counts as inactive or inconclusive.
Legend:
[1] = qHTS assay for small molecule agonists of the p53 signaling pathway (AID 651631; calls by dose curve; also: nearly all actives have a fitted effect of over 15% in size; also: potency is read from the fitted curve at half-maximal effect)
Summary of the method: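 Quantitative high-throughput format: 4,000 p53RE-bla HCT-116 cells/well, 5 h pre-incubation, 16 h compound exposure at 37 °C, 2 h room-temperature substrate step, fluorescence intensity measured.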

[2] = qHTS assay for small molecules that induce genotoxicity in human embryonic kidney cells expressing luciferase-tagged ATAD5 (AID 651632); also: nearly all actives have a fitted effect of over 15% in size; also: potency is read from the fitted curve at half-maximal effect
Summary of the method: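 A rise in luciferase signal from ATAD5-tagged HEK293T cells marks genetic stress. Cells were exposed to compounds for 16 hr at 37C, 5% CO2, then luciferase was quantified after a 30 min room-temperature incubation with Amplite.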

[3] = qHTS assay for small molecule agonists of the p53 signaling pathway - cell viability (AID 651633; calls by dose curve; also: nearly all actives have a fitted effect of over 30% in size; also: potency is read from the fitted curve at half-maximal effect)
Summary of the method: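 p53RE-bla cells were treated with compound for 16 hours at 37 C. Cytotoxicity was then measured as CellTiter-Glo luminescence after 30 min at room temperature.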

[4] = qHTS assay for small molecules that induce genotoxicity in human embryonic kidney cells expressing luciferase-tagged ATAD5 - cell viability (AID 651634; calls by dose curve; also: nearly all actives have a fitted effect of over 25% in size)
Summary of the method: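 Cytotoxicity counter-readout: after 15.5 hr compound treatment at 37C, live-cell protease activity in ATAD5-luciferase HEK293T cells measured by CellTiter-Fluor fluorescence, 30 min development at 37C.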

[5] = qHTS assay for small molecule disruptors of the mitochondrial membrane potential (AID 720635); also: potency is read from the fitted curve at half-maximal effect
Summary of the method: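 HepG2 cells exposed to compound 1 hr at 37C, then Mito-MPS dye 30 min. Ratio read of aggregate (540/590 nm) versus monomer (490/535 nm) fluorescence.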

[6] = qHTS assay to test for compound auto fluorescence at 590 nm (red) in HepG2 cells (AID 720674)
Summary of the method: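 HepG2 cells, 2,000 per well in MEM with 10% FBS, attached overnight at 37 C, then got 23 nL compound or DMSO. After 1 hr at 37 C, 5% CO2, red fluorescence was read at 540/590 nm against Rose Bengal sodium as reference.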

[7] = qHTS assay to test for compound auto fluorescence at 535 nm (green) in HepG2 cells (AID 720675)
[8] = qHTS assay to test for compound auto fluorescence at 460 nm (blue) in HEK293 cells (AID 720678)
Summary of the method: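 Measured: blue fluorescence (Ex 405/Em 460 nm) of compound-treated HEK293 cells, incubated overnight at 37C with 5% CO2 and scaled to triamterene equivalents.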

[9] = qHTS assay to test for compound auto fluorescence at 590 nm (red) in HEK293 cells (AID 720679)
Summary of the method: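 Using HEK293 cells at 2,000 per well, the screen added 23 nL of each compound after cell attachment and incubated overnight (37C, 5% CO2). The plate reader then captured red-label fluorescence, Ex/Em 540/590nm.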

[10] = qHTS assay to test for compound auto fluorescence at 535 nm (green) in HEK293 cells (AID 720680)
[11] = qHTS assay to test for compound auto fluorescence at 460 nm (blue) in HEK293 cell free culture (AID 720681)
Summary of the method: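 Compounds were added to cell-free DMEM with 10% FBS and fluorescence read directly. The blue channel used 405 nm excitation and 460 nm emission, with triamterene as the reference fluorophore.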

[12] = qHTS assay to test for compound auto fluorescence at 535 nm (green) in HEK293 cell free culture (AID 720682)
Summary of the method: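 Measurement is a direct plate read of green fluorescence (485 nm in, 535 nm out) after compound addition to serum-supplemented DMEM lacking cells, with fluorescein used to express intensities.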

[13] = qHTS assay to test for compound auto fluorescence at 590 nm (red) in HEK293 cell free culture (AID 720683)
Summary of the method: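 Cell-free wells of DMEM with 10% FBS received compound, and intrinsic fluorescence was read at excitation/emission 540/590 nm. Values expressed as equivalence to Rose Bengal sodium.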

[14] = qHTS assay to test for compound auto fluorescence at 590 nm (red) in HepG2 cell free culture (AID 720684)
Summary of the method: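 Rose Bengal sodium served as the reference for red signal. Test compounds were dispensed into serum-containing MEM (10% FBS) without cells, and plates were read at 540/590 nm.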

[15] = qHTS assay to test for compound auto fluorescence at 460 nm (blue) in HepG2 cell free culture (AID 720685)
Summary of the method: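 Cell-free plates of MEM plus 10% FBS received 23 nL compound or DMSO vehicle; blue-channel (405/460 nm) intensity scored against triamterene as reference fluorophore.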

[16] = qHTS assay to test for compound auto fluorescence at 535 nm (green) in HepG2 cell free culture (AID 720686)
[17] = qHTS assay to test for compound auto fluorescence at 460 nm (blue) in HepG2 cells (AID 720687)
Summary of the method: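 HepG2 cells in MEM with 10% FBS, attached overnight at 37 C, were exposed to compound or DMSO for 1 hr at 37 C, 5% CO2. Blue fluorescence was read at 405/460 nm, with triamterene as reference fluorophore.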

[18] = qHTS assay for small molecule disruptors of the mitochondrial membrane potential - cell viability (AID 720634; calls by dose curve;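 also: human HepG2 liver cancer cells; series mostly up to about 83 µM; nearly all actives have a fitted effect of over 20% in size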)
Summary of the method: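 Cytotoxicity was quantified from ATP content by CellTiter-Glo luminescence in the same wells as the MMP dye read-out. HepG2 (2,000 cells/well) were plated overnight and exposed to compounds for 1 hr at 37 C.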

[19] = target: Glucocorticoid receptor (Homo sapiens) (UniProt P04150); assay: qHTS assay to identify small molecule agonists of the glucocorticoid receptor (GR) signaling pathway (AID 720691; active = well fitted activation curve with a large enough effect in the signal ratio in the repeat runs, not every such curve was filed as active; the % refers to the signal ratio)
Glucocorticoid receptor (Homo sapiens), sequence (P04150 whole entry, looked up): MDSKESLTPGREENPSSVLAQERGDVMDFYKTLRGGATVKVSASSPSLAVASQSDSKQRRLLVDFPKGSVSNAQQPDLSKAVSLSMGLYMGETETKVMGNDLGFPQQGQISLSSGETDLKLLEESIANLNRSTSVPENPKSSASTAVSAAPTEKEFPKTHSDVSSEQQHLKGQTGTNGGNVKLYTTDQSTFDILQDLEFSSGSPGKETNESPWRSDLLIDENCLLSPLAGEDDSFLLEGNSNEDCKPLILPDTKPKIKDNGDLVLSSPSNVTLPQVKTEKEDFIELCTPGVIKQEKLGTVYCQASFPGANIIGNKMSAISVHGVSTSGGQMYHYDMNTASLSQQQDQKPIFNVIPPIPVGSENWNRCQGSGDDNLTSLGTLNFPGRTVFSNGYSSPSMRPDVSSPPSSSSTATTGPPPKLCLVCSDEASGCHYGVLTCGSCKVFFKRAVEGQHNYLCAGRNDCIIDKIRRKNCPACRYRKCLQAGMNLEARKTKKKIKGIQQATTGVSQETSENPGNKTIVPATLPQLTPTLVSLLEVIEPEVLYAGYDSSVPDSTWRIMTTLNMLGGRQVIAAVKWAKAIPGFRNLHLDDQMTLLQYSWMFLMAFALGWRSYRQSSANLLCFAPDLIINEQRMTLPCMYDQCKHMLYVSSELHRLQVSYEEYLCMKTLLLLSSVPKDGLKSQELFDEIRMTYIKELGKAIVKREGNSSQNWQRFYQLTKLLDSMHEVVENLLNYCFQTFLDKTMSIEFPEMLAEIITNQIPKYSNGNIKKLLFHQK
Summary of the method: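 Agonist-mode qHTS in HeLa cells stably expressing a glucocorticoid-response-element beta-lactamase reporter. Fluorescence intensity read with FRET substrate (2 h, room temperature) after 18 h compound treatment at 37 C.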

[20] = target: Glucocorticoid receptor (Homo sapiens) (UniProt P04150); assay: qHTS assay to identify small molecule antagonists of the glucocorticoid receptor (GR) signaling pathway (AID 720692; active = well fitted inhibition curve with a large enough effect in the signal ratio in the repeat runs, not every such curve was filed as active; the % refers to the signal ratio)
Summary of the method: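 Inhibition of dexamethasone-driven (5 nM final) beta-lactamase expression was measured in GRE-reporter HeLa cells over 18 h at 37C. Fluorescence was read after 2 h with the B/G FRET substrate at room temperature.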

Measured: Potency

c1ccc(CCNc2nc(-c3ccccc3)cs2)cc1
active: [2] 3.35 µM | [5] 10.6 µM
not listed: [18] | [19] | [20]
inactive: all other assays above

O=c1[nH][nH]c2ccccc12
not listed: [5] | [6] | [20]
inactive: all other assays above

C/C(=C(\CCO)SS/C(CCO)=C(\C)N(C=O)Cc1cnc(C)nc1N)N(C=O)Cc1cnc(C)nc1N
not listed: [5] | [14]
inactive: all other assays above

CCCCCCOC(=O)c1ccccc1
not listed: [10] | [18]
inactive: all other assays above

O=P(c1ccccc1)(c1ccccc1)c1ccccc1
not listed: [5] | [12] | [13] | [14] | [19] | [20]
inactive: all other assays above

CC(=O)Nc1cccc(N)c1
not listed: [5] | [6] | [15]
inactive: all other assays above

Cc1ccccc1CCO
not listed: [5] | [6] | [19] | [20]
inactive: all other assays above

Cc1c(Cl)cccc1Nc1ccccc1C(=O)O
active: [1] 21.1 µM | [3] 18.8 µM | [5] 11.9 µM
not listed: [10] | [12] | [18] | [19] | [20]
inactive: all other assays above

Clc1ccccc1-c1nc(-c2ccncc2)no1
active: [2] 6.68 µM
not listed: [18] | [20]
inactive: all other assays above

CC(C)C/C=C(\C=O)c1ccccc1
not listed: [5] | [6] | [20]
inactive: all other assays above

CC(=O)S[C@H](C(=O)N[C@H]1Cc2ccccc2[C@H]2CCC[C@@H](C(=O)O)N2C1=O)C(C)C
not listed: [18]
inactive: all other assays above

O=S(=O)(O)c1cc(Cl)c(Cl)cc1Cl
not listed: [5] | [12] | [13] | [14] | [19] | [20]
inactive: all other assays above

CCc1ccc2c(c1)C(=O)c1ccccc1C2=O
active: [2] 12.2 µM | [5] 13.7 µM
not listed: [18] | [19] | [20]
inactive: all other assays above

CCOC(=O)CC(O)(CC(=O)OCC)C(=O)OCC
not listed: [5] | [18]
inactive: all other assays above

Source: PubChem BioAssay (Tox21)
